This passage reports Potency results from PubChem BioAssay (NCATS).

Where “and” joins values, the source holds several entries; their conditions need not be identical. Equal values may be shown once. Inconclusive results are not listed. A call without a number means that no potency is given here. Calls of active or inactive are those of the source. Unless noted, calls come from the whole dose curve; as a rule, active = well fitted curve in the direction sought with a large enough effect; inconclusive = small, poorly fitted or top-dose-only effect, or another doubt; inactive = no such curve, though single readings can be large; an effect the other way counts as inactive or inconclusive.

Assay [1] has as its target Calcium and integrin-binding protein 1 (Homo sapiens) (UniProt Q99828). Kind of assay: Primary qHTS for Identification of Calcium Integrin Binding Protein 1 (CIB1) Competitor (AID 1508620).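 Note: GST tagged CIB1 binding a fluorescein labelled alphaIIb integrin peptide tracer; top concentration of the series differs between compounds.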 A digest of the protocol: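 CIB1-GST (1 uM final) and compound incubated 15 min at room temperature before adding FITC-alphaIIb peptide tracer (100 nM final). Competition for binding read by fluorescence polarization (ex 480, em 540) after another 15 min at room temperature.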
(In general: In qHTS, concentration-response curves come from the screen itself.)

Assay [2] is described as follows: Primary qHTS for small molecule stabilizers of the endoplasmic reticulum resident proteome: Secreted ER Calcium Modulated Protein (SERCaMP) assay (AID 1508630). A digest of the protocol: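 The SH-SY5Y reporter protocol was run at 3 concentrations up to 38.3 uM (primary) or 11 concentrations (follow-up): 16 h compound, 100 nM thapsigargin for 4 h, then extracellular luciferase luminescence.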

Assay [3] has as its target Cytochrome P450 2D6 (Homo sapiens) (UniProt P10635). As to the kind of experiment: Cytochrome P450 family 2 subfamily D member 6 (CYP2D6) small molecule antagonists: luciferase biochemical (cell-free) qHTS assay (AID 1645840; active = well fitted curve in the direction sought with a large enough effect in the repeat runs; an effect the other way counts as inactive or inconclusive; note: nearly all actives have a fitted effect of over 55% in size; note: potency is the fitted concentration of half-maximal effect). Summed up:
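P450-Glo CYP2D6 system: proluciferin substrate converted by enzyme to luciferin, read by luminescence proportional to activity. Enzyme-substrate mix with compound 10 min at room temperature, then NADPH regeneration 1 h before detection reagent.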

Assay [4] in a line: A High-Content qHTS Against Drug Library for the Identification of Small Molecules that Inhibit DYT1 Early Onset Primary Dystonia-Associated Cell Pathology (AID 1645839; calls by dose curve; note: potency is the fitted concentration of half-maximal effect). Summed up: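 High-content imaging quantified EGFP-TorsinA mislocalization in HEK293-derived cells inducibly expressing DYT1 mutant torsinA, after 48 h exposure to compound given together with tetracycline induction. Cell count served as a toxicity channel alongside %pathology.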

Sequence of Cytochrome P450 2D6 (Homo sapiens) (P10635 whole entry, looked up): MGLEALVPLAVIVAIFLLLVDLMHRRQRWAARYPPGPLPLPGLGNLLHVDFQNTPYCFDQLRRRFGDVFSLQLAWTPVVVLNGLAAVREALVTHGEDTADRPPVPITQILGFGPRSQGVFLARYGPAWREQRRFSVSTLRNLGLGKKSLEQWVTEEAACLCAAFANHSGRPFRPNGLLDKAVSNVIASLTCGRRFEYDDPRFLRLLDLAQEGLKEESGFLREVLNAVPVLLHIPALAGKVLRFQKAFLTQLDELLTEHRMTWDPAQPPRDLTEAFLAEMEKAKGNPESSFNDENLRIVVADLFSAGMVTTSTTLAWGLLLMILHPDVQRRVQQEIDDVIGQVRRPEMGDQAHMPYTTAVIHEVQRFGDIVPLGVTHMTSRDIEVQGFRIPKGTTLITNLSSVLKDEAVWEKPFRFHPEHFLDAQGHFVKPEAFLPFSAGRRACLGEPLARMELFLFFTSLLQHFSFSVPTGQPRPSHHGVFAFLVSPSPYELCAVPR
Sequence of Calcium and integrin-binding protein 1 (Homo sapiens) (Q99828 whole entry, looked up): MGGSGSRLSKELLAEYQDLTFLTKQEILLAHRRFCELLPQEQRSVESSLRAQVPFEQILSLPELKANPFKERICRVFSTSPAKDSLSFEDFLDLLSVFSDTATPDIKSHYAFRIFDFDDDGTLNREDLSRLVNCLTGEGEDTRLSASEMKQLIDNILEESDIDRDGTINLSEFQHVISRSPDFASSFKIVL

As for `CC(C)(C)c1cc(C(=O)O)c(NC(=O)Nc2ccc3[nH]ncc3c2)s1`, the Potency result in assay [1] and in assay [2] was “inactive” in each case. Besides, in assay [3], the Potency is 3.38 µM (active).

Take `Clc1ccc(-c2nc3sccn3c2C=NOCc2ccc(Cl)c(Cl)c2)cc1`: the Potency entry in assay [1], in assay [2] and in assay [3] was “inactive” throughout.

`c1ccc2c(-c3cnn4cc(-c5ccc(N6CCNCC6)cc5)cnc34)ccnc2c1`: the Potency entry in assay [1], in assay [2] and in assay [3] was “inactive” each time.

For `Cc1ccc(Nc2cc(-c3cccc(N4C(=O)c5ccccc5C4=O)c3)ncn2)cc1NS(C)(=O)=O`, the Potency result in assay [1], in assay [2] and in assay [3] was “inactive” throughout.

Regarding `CC(C)C(=O)Nc1ncc(-c2cc(C(F)F)nn2-c2c(Cl)cccc2Cl)s1`, the Potency entry in assay [1] and in assay [2] was “inactive” in each case. The Potency in assay [3] is 10.7 µM (active).

Regarding `O=C(Nc1c(Cl)cncc1Cl)c1ccc(OC(F)F)c(OCC2CC2)c1`, the Potency result in assay [2] was “inactive”.

As for `CCCCC1C(=O)N(c2ccccc2)N(c2ccccc2)C1=O`, the Potency entry in assay [2], in assay [4] and in assay [3] was “inactive” throughout.

`COc1cc(N2CCC(N3CCN(C)CC3)CC2)ccc1Nc1ncnc(Nc2ccccc2S(=O)(=O)C(C)C)n1`: the Potency entry in assay [2] and in assay [3] was “inactive” throughout.

On to `CC(=NNC(=S)N1CCC1)c1ccccn1`, for which the Potency result in assay [2] is “inactive”.

For `O=c1c(-c2ccc(O)cc2)coc2cc(O[C@@H]3O[C@H](CO)[C@H](O)[C@H](O)[C@H]3O)ccc12`, in assay [2], the Potency result was “inactive”.

Consider `O=C(O)c1cc(O)c2c(c1)C(=O)c1cccc(O)c1C2=O`, for which the Potency result in assay [2] was “inactive”.

As for `COc1cc2c(cc1OC)CN(CCc1ccc(NC(=O)c3cc(OC)c(OC)cc3NC(=O)c3cnc4ccccc4c3)cc1)CC2`, the Potency result in assay [2] is “inactive”.

With `O=C1c2c(O)cc(O)cc2O[C@H](c2cc(O)c(O)c(O)c2)[C@H]1O`, in assay [2], the Potency result was “inactive”.

Take `O=C(CCCCCCC(=O)Nc1ccccc1)NO`: the Potency result in assay [2] is “inactive”. Besides, the Potency in assay [3] is 4.9 µM (active).

For the compound `COc1ccc2c3c1OC1C[C@@H](O)C=C[C@@]31CCN(C)C2` (stereo not given in full), the Potency entry in assay [2] was “inactive”.

For `CC(=Cc1ccccc1)C=C1SC(=S)N(CC(=O)O)C1=O`, the Potency result in assay [2] was “inactive”.

`CC(=O)CCCCn1c(=O)c2c(ncn2C)n(C)c1=O`: the Potency entry in assay [2], in assay [4] and in assay [3] was “inactive” each time.

With `CC(=O)O[C@]1(C(C)=O)CC[C@@H]2[C@@H]3C[C@H](C)C4=CC(=O)CC[C@]4(C)[C@H]3CC[C@@]21C`, the Potency entry in assay [2] was “inactive”.

`CCn1c(C(=O)N(C2CC2)C2CC2)cc2c3c(ncn3C)c(Nc3cc(C)n(C)n3)nc21`: the Potency entry in assay [2] and in assay [3] was “inactive” throughout.

On to `COC(=O)[C@@H]1[C@H]2C[C@H]3c4[nH]c5ccccc5c4CCN3C[C@@H]2CC[C@@H]1O`, for which the Potency result in assay [2] was “inactive”.

Turning to `CC=CCC=CCCC(=O)[C@H]1O[C@@H]1C(N)=O`, the Potency result in assay [2] is “inactive”.

Turning to `Nc1ncnc2ccccc12`, in assay [2], the Potency result is “inactive”.

Consider `O=c1c(-c2ccc(O)cc2)coc2cc(OC3O[C@H](CO)[C@H](O)[C@H](O)[C@H]3O)cc(O)c12` (stereo not given in full), for which the Potency result in assay [2] is “inactive”. For the same compound, the Potency in assay [3] was 30.1 µM (active).

`Cc1cc(OCCCc2c(C(=O)O)n(Cc3cccnc3)c3c(-c4c(COc5ccc(N6CCN([S+](C)(=O)[O-])CC6)cc5)nn(C)c4C)cccc23)cc(C)c1Cl`: in assay [2], the Potency result was “inactive”.

With `NC(=O)c1cnc(-c2ccc(C3(N)CCC3)cc2)c(-c2ccccc2)c1`, the Potency result in assay [2] is “inactive”.

Take `C[N+](C)(C)CC(=O)O`: the Potency entry in assay [4] and in assay [3] was “inactive” throughout.

For `Cc1c(NC(=O)c2ccc(C(C)(C)C)cc2)cccc1-c1cn(C)c(=O)c(Nc2ccc(C(=O)N3CCOCC3)cc2)n1`, the Potency result in assay [2] and in assay [3] was “inactive” throughout.

Consider `c1ccc2c(Cc3c[nH]c4ccccc34)c[nH]c2c1`, for which the Potency entry in assay [2] is “inactive”.

For the compound `CC(C)OC(=O)C(C)(C)Oc1ccc(C(=O)c2ccc(Cl)cc2)cc1`, the Potency entry in assay [2], in assay [4] and in assay [3] was “inactive” in each case.

For the compound `COc1ccc2c(Oc3ccc(NC(=O)c4c(C)n(CC(C)(C)O)n(-c5ccccc5)c4=O)cc3F)ccnc2c1`, the Potency result in assay [2] and in assay [3] was “inactive” each time.

As to `C[C@H]1[C@H](NC(=O)C(=NOC(C)(C)C(=O)O)c2csc(N)n2)C(=O)N1S(=O)(=O)O`, the Potency result in assay [2] is “inactive”.

Take `CNC(=O)c1ccc2cc(C3(O)CCn4cncc43)ccc2c1` (stereo not given): the Potency entry in assay [2] was “inactive”.

`CCCCCCCCCCCC1=C(O)C(=O)C=C(O)C1=O`: the Potency result in assay [2] and in assay [3] was “inactive” throughout.

Take `COc1ccc(-c2cc(=O)c3c(O)cc(O)cc3o2)cc1O`: the Potency entry in assay [2] was “inactive”.

Regarding `O=c1cc(N2CCOCC2)oc2c(-c3cccc4c3sc3ccccc34)cccc12`, the Potency entry in assay [2] is “inactive”.

As for `N#C[C@H]1C[C@H]2C[C@@H]2N1C(=O)[C@@H](N)C12CC3CC(CC(O)(C3)C1)C2`, the Potency entry in assay [2], in assay [4] and in assay [3] was “inactive” each time.

Take `CC/C(=C(\c1ccccc1)c1ccc(OCCN(C)C)cc1)c1ccccc1`: the Potency result in assay [2] was “inactive”. Besides, the Potency in assay [4] is 11.2 µM (active).

As for `Cc1cccc(C)c1OCC(C)N` (stereo not given), the Potency entry in assay [2] and in assay [4] was “inactive” in each case. The Potency in assay [3] is 13.8 µM (active) and 21.3 µM (active).

In the case of `CO[C@@H](C(=O)N1Cc2[nH]nc(NC(=O)c3ccc(N4CCN(C)CC4)cc3)c2C1)c1ccccc1`, in assay [2], the Potency result is “inactive”.

On to `COc1ccc(-c2oc3c(CC=C(C)C)c(OC4O[C@H](CO)[C@@H](O)[C@H](O)[C@@H]4O)cc(O)c3c(=O)c2OC2O[C@@H](C)[C@H](O)[C@@H](O)[C@@H]2O)cc1` (stereo not given in full), for which the Potency result in assay [2] is “inactive”.

Consider `CN1[C@@H]2CCC[C@@H]1CC(NC(=O)c1nn(C)c3ccccc13)C2` (stereo not given in full), for which the Potency entry in assay [2] was “inactive”.
